Source: PubChem BioAssay (NCATS)
Several values for one entry are separate records, joined by “and”; a condition that tells them apart may be missing. Equal entries are not always repeated. Values without a mark were called inactive. Inconclusive results are not listed. Activity calls are given as the source filed them. Unless noted, calls come from the whole dose curve; as a rule, active = well fitted curve in the direction sought with a large enough effect; inconclusive = small, poorly fitted or top-dose-only effect, or another doubt; inactive = no such curve, though single readings can be large; an effect the other way counts as inactive or inconclusive.

Assays:
[1] = molecular target: Cytochrome P450 1A2 (Homo sapiens) (UniProt P05177); assay: p450-cyp1a2 (AID 410; calls by dose curve; note: potency is the fitted concentration of half-maximal effect)
How it was run: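 20nM CYP1A2, 100uM Luciferin-ME (=Km), 100mM KPO4; cpd 10 min RT; +NADPH regen, 60 min RT; stop/detect 20 min; luminescence. Normalized to furafylline 57 uM = full inhibition.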

[2] = NFAT Signaling Pathway (AID 444; active = well fitted curve in either direction with a large enough effect, not every such curve was filed as active;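 note: carbachol stimulus at about its EC50 of 1 µM final; % is set by controls: 0 for no effect and ±100 for the full control effect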); details: Jurkat NFAT-bla M1, carbachol, beta-lactamase ratio, 5 h; at 38 µM (top of the series)
How it was run: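 Read-out: CCF4 FRET ratio (460 nm/530 nm) after 1 h RT dye loading, used for %activity and AC50 from titration series. Cells: Jurkat NFAT-β-lactamase/M1 line, treated with compound plus 1 uM carbachol for 5 h, 37 °C.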

[3] = Stat Signaling Pathway (AID 446; active = well fitted curve in either direction with a large enough effect, not every such curve was filed as active;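 note: ME-180 cervical cancer cells given 40 pM IL-6 alongside compound; SIE-controlled beta-lactamase reporter measured as 460/530 nm FRET emission ratio; % is set by controls: 0 for no effect and ±100 for the full control effect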); details: ME-180 (cervical carcinoma) SIE beta-lactamase reporter, IL-6 stimulated, 5 h; at 38 µM (top of the series)
How it was run: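 FRET read-out (405 nm excitation, 460/530 nm emission) of a beta-lactamase reporter under a STAT-inducible element in ME-180 cervical carcinoma cells. Cells with compound receive 40 pM IL-6 for 5 h. Values are normalised to AC90 stimulation and AC90 JAK-inhibitor controls.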

[4] = molecular target: Glucocorticoid receptor (Homo sapiens) (UniProt P04150); assay: GR-GFP Redistribution (AID 450;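 active = compounds whose dose series gives a full or clear partial fitted curve of increased nuclear translocation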; note: potency is the fitted concentration of half-maximal effect); details: U2OS GR-GFP nuclear translocation, laser cytometry, 2 h
[5] = molecular target: Glucocorticoid receptor (Homo sapiens) (UniProt P04150); assay: GR-EFC Redistribution (AID 451; calls by dose curve; note: potency is the fitted concentration of half-maximal effect); details: CHO-K1 GR-EFC translocation, beta-gal luminescence, 2 h
How it was run: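 Translocation of GR-ED fusion to nuclear EA restores b-gal, read by luminescence after 1 h room-temperature detection. Engineered CHO-K1 biosensor cells, 1,000/well, exposed 2 h at 37 C to titrations up to 46 uM final.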

[6] = molecular target: Mitogen-activated protein kinase 10 (Mus musculus) (UniProt Q61831); assay: JNK3 AlphaScreen Assay (AID 530; active = well fitted curve in either direction with a large enough effect, not every such curve was filed as active;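 note: kinase came from lysate of stimulated human HepG2 cells; potency is the fitted concentration of half-maximal effect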)
How it was run: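 Kinase buffer: 20 mM Tris-HCl pH 7.6, 10 mM MgCl2, 1 mM DTT, 0.1 mM Na3VO4, 0.01% Tween-20; ATP 10 uM. Substrate biotin-GST-cJun(1-79), enzyme from activated HepG2 lysates. Detection by Ser73 phospho-antibody AlphaScreen.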

[7] = molecular target: Guanine nucleotide-binding protein G(i) subunit alpha-1 (Homo sapiens) (UniProt P63096); assay: qHTS Assay for Inhibitors of RGS12 GoLoco Motif Activity (Green Fluorophore) (AID 879);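 note: 0% = labeled peptide with Gαi1 and full inhibition = labeled peptide alone without protein; negative values mean loss of peptide binding seen as reduced polarization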
How it was run: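 A drop in FITC polarization marked displacement of the FITC-tagged RGS12 GoLoco peptide (10 nM) from Gαi1 (50 nM). Compounds were incubated 10 min at room temperature in Tris pH 7.5 buffer containing 150 mM NaCl, 0.1 mM GDP and 0.05% NP40; unlabeled peptide titration served as control.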

[8] = molecular target: Cytochrome P450 3A4 (Homo sapiens) (UniProt P08684); assay: qHTS Assay for Inhibitors and Substrates of Cytochrome P450 3A4 (AID 884); note: potency is the fitted concentration of half-maximal effect; nearly all actives have a fitted effect of over 50% in size
How it was run: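 Luminescent readout of luciferin produced by CYP3A4 (20 nM) dealkylation of Luciferin-PPXE, 25 uM (its KM). NADPH-driven reaction ran 60 min at RT after 10 min compound preincubation; data scaled to 57 uM ketoconazole as 100% inhibition.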

[9] = molecular target: Cytochrome P450 3A4 (Homo sapiens) (UniProt P08684); assay: qHTS Assay for Activators of Cytochrome P450 3A4 (AID 885); note: nearly all actives have a fitted effect of over 65% in size
How it was run: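 Luminescent readout of luciferin formed from 25 uM Luciferin-PPXE (KM level) by 20 nM CYP3A4 in 200 mM KPO4, with 60 min NADPH-driven reaction at room temperature after 10 min compound exposure. Ketoconazole (57 uM) defined 100% inhibition.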

[10] = molecular target: Cytochrome P450 2C19 (Homo sapiens) (UniProt P33261); assay: qHTS Assay for Inhibitors and Substrates of Cytochrome P450 2C19 (AID 899); note: potency is the fitted concentration of half-maximal effect; nearly all actives have a fitted effect of over 60% in size
How it was run: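 5nM enzyme + 10uM Luciferin-H EGE (=KM), 50mM KPO4; cpd pin-transferred, 10 min 37C; NADPH regen, 60 min 37C; stopped w/ luciferin detection reagent, 20 min; luminescence. Normalized to 57uM ketoconazole (AC100).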

[11] = molecular target: Pyruvate kinase PKM (Homo sapiens) (UniProt P14618); assay: qHTS Assay for Activators of Human Muscle Pyruvate Kinase (AID 954; active = well fitted curve in the direction sought with a large enough effect, not every such curve was filed as active;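 note: 0% = uninhibited enzyme and -100% = no enzyme or full thiadiazolimine inhibition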)
How it was run: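 ATP production by PKM2 detected via luciferase luminescence after 1 h room-temperature reaction (0.1 nM enzyme, PEP at Km 0.5 mM, ADP 0.1 mM, pH 7.2 imidazole buffer). Inhibition scaled to no-enzyme control; activation referenced to 0.3 nM enzyme wells.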

[12] = molecular target: Pyruvate kinase PKM (Homo sapiens) (UniProt P14618); assay: qHTS Assay for Inhibitors of Human Muscle Pyruvate Kinase (AID 958); details: purified human PKM enzyme activity
How it was run: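 Enzyme was run at intermediate activity so both inhibitors and activators could be detected. ATP formed from ADP and PEP by 0.1 nM human PKM2 during a 1 h room-temperature incubation was quantified by coupled luciferase luminescence.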

[13] = molecular target: Pyruvate kinase (Leishmania mexicana) (UniProt Q27686); assay: qHTS Validation Assay for Activators of Leishmania Mexicana Pyruvate Kinase (AID 959)
How it was run: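 qHTS eight-point titrations against 0.2 nM LmPYK (E451W) in imidazole buffer pH 7.2 with 0.5 mM PEP, 0.1 mM ADP; 1 h, room temperature. Readout: PKLight luminescence, normalized to neutral DMSO wells.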

[14] = molecular target: Alpha-galactosidase A (Homo sapiens) (UniProt P06280); assay: Counterscreen for Glucocerebrosidase Inhibitors: qHTS Assay for Human alpha-Galactosidase at pH 4.5 (AID 992); note: 0% is about no effect
How it was run: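 Fluorogenic 1536-well qHTS at pH 4.5 (citrate, Tween-20): 2 nM enzyme, 80 uM 4-MU-alpha-galactoside, 20 min room temperature, NaOH/glycine stop. Titration 0.7 nM to 77 uM, data normalized to no-enzyme and full-activity controls, Hill-fitted AC50.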

[15] = molecular target: alpha-glucosidase (Oryza sativa, rice) (UniProt Q653V4); assay: Counterscreen for Glucocerebrosidase Inhibitors: qHTS Assay for Rice alpha-Glucosidase at pH 5.0 (AID 997);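 note: 0% = full activity with enzyme and -100% = basal without enzyme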
How it was run: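 Endpoint fluorogenic assay at pH 5.0: compounds (0.7 nM to 77 uM) titrated against 4 nM rice enzyme and 400 uM 4-MU-alpha-glucoside for 20 min at room temperature; NaOH/glycine stop, read ex 365/em 440 nm, Hill-fitted AC50.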

[16] = molecular target: DNA repair nuclease/redox regulator APEX1 (Homo sapiens) (UniProt P27695); assay: qHTS Validation Assay for Inhibitors of the Human Apurinic/apyrimidinic Endonuclease 1 (APE1) (AID 1705;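 note: TAMRA fluorescence gain over two minutes as APE1 cuts a quenched THF abasic duplex; % is set by controls: 0 for no effect and ±100 for the full control effect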)
How it was run: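 Substrate: 50 nM final fluorophore/quencher THF-abasic duplex. Enzyme preincubated with compounds 15 min, RT. Progress derived from fluorescence difference, third minus first kinetic read.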

[17] = qHTS for differential inhibitors of proliferation of Plasmodium falciparum line 7G8 (AID 1815);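 note: potency is the fitted concentration of half-maximal effect; parasite growth measured after three days of incubation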
[18] = qHTS for differential inhibitors of proliferation of Plasmodium falciparum line GB4 (AID 1816); details: Potency: Plasmodium falciparum GB4 proliferation inhibition;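 note: potency is the fitted concentration of half-maximal effect; parasite growth measured after 72 h incubation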
[19] = qHTS for differential inhibitors of proliferation of Plasmodium falciparum line 3D7 (AID 1876); note: potency is the fitted concentration of half-maximal effect

Chain of Glucocorticoid receptor (Homo sapiens) (P04150 whole entry, looked up, the tested form may be a part): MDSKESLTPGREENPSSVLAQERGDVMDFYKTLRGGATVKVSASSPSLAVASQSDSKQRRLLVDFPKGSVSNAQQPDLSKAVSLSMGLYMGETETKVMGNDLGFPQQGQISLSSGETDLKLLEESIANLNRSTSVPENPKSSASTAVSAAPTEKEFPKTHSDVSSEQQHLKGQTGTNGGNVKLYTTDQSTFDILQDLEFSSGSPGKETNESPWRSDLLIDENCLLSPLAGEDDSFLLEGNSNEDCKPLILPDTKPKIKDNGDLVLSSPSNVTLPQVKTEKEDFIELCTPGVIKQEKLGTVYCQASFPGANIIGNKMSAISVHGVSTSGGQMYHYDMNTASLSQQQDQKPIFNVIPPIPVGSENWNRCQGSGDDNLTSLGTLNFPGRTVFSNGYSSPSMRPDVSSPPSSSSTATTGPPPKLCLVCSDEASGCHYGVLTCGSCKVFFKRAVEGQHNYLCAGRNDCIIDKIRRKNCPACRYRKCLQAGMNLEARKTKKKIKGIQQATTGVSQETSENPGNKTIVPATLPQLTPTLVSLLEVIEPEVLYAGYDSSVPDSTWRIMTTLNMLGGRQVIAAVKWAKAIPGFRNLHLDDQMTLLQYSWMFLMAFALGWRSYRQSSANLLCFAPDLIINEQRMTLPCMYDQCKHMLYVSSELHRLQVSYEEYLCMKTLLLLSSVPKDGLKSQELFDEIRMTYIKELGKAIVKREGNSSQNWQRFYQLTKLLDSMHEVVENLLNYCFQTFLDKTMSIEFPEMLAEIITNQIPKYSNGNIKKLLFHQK
Chain of Cytochrome P450 3A4 (Homo sapiens) (P08684 whole entry, looked up): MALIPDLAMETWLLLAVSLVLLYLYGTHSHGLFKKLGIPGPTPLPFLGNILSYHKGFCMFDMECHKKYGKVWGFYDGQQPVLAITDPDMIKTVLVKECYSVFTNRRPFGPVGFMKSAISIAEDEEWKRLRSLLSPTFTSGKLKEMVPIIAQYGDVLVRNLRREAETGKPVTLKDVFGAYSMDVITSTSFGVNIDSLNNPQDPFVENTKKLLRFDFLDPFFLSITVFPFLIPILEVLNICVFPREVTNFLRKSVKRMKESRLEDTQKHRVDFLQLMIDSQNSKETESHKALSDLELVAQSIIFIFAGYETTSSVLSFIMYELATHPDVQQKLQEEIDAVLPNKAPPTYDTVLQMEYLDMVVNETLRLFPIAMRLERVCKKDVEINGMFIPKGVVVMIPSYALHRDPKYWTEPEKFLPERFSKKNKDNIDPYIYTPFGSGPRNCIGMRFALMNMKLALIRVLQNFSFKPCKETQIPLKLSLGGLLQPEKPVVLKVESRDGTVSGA
Chain of Cytochrome P450 1A2 (Homo sapiens) (P05177 whole entry, looked up): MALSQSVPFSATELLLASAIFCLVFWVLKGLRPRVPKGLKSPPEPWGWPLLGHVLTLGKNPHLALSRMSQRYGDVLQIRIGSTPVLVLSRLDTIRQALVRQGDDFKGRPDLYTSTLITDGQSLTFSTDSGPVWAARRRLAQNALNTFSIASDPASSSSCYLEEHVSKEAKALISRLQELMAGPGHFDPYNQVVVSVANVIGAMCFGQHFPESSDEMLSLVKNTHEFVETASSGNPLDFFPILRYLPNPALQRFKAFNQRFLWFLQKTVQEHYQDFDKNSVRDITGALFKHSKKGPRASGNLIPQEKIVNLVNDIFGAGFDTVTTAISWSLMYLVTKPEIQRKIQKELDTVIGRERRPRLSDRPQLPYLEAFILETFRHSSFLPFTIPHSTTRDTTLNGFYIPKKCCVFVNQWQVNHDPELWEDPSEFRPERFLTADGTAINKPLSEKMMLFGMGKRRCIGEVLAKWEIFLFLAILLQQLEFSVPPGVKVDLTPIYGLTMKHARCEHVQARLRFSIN
Chain of Pyruvate kinase PKM (Homo sapiens) (P14618 whole entry, looked up): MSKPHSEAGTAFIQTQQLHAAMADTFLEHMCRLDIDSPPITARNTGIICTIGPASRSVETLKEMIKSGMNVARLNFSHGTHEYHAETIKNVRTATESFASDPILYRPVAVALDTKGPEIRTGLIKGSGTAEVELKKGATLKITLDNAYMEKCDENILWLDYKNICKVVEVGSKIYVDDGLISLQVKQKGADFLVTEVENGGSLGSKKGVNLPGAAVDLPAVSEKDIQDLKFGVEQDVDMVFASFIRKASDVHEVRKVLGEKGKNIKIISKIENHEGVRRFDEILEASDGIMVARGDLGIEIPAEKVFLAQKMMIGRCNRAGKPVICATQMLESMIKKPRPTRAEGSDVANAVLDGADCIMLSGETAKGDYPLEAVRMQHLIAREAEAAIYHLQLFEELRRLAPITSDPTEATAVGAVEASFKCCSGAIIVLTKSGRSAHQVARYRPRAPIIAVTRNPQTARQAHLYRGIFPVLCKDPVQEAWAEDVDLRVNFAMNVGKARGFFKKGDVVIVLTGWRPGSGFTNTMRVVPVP
Chain of Guanine nucleotide-binding protein G(i) subunit alpha-1 (Homo sapiens) (P63096 whole entry, looked up): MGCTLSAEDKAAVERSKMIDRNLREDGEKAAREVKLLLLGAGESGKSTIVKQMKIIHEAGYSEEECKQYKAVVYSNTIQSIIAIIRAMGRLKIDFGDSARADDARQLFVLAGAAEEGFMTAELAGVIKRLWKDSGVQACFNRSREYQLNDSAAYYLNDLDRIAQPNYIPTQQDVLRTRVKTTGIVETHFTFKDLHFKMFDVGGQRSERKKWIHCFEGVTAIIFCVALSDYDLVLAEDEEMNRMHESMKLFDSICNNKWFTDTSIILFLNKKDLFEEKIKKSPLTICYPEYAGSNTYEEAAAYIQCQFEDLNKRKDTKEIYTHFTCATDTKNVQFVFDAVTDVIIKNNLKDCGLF
Chain of Pyruvate kinase (Leishmania mexicana) (Q27686 2-499 E452W): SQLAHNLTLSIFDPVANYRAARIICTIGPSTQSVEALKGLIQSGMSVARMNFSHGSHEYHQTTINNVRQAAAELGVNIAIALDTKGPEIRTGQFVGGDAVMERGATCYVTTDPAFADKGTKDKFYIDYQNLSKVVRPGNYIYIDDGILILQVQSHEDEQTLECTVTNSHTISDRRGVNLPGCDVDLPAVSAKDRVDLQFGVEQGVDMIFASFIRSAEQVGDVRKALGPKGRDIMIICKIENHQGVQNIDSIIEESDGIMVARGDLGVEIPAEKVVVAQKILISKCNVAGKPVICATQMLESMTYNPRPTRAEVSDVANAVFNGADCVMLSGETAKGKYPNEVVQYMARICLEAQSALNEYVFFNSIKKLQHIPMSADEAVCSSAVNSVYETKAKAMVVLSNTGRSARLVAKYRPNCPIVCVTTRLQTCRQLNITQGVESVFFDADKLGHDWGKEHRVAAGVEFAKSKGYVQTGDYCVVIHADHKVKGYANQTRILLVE
Chain of Cytochrome P450 2C19 (Homo sapiens) (P33261 whole entry, looked up): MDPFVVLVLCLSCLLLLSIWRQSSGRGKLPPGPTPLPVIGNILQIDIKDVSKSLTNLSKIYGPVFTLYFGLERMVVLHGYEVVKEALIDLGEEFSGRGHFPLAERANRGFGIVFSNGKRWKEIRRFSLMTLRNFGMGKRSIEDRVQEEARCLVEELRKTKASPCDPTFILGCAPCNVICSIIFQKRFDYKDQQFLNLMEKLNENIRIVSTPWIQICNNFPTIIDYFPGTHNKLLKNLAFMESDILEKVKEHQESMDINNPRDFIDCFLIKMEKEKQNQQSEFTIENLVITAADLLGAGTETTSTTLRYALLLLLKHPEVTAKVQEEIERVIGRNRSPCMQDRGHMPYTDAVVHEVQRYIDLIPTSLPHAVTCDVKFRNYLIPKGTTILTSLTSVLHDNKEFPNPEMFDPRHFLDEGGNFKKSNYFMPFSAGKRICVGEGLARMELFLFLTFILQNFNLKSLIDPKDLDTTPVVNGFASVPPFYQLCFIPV
Chain of DNA repair nuclease/redox regulator APEX1 (Homo sapiens) (P27695 whole entry, looked up): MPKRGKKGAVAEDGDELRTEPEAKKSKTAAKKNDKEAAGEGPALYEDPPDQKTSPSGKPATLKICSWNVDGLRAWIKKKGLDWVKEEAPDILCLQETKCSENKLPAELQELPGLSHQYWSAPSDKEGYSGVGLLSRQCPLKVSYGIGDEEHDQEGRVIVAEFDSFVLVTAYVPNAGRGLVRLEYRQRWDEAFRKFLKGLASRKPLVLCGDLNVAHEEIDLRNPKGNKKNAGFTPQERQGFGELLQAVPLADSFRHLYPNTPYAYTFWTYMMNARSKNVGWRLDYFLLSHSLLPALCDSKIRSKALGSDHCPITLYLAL
Chain of Alpha-galactosidase A (Homo sapiens) (P06280 whole entry, looked up): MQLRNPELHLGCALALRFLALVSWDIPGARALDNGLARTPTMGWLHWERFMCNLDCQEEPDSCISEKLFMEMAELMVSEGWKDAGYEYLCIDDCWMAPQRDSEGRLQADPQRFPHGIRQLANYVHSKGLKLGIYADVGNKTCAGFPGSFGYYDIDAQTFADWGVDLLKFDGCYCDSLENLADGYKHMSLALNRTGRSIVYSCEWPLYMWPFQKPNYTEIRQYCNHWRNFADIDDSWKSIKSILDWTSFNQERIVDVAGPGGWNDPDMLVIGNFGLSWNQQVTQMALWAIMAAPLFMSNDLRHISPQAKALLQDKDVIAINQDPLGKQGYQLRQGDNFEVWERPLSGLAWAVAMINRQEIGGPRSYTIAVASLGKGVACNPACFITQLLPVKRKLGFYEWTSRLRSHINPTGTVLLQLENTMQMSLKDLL

O=Nc1c(-c2c(O)[nH]c3ccccc23)[nH]c2ccccc12
Potency [1]: 200 nM (active) and 31.6 nM (active) | activity change, negative = inhibition [2]: -23.6% | activity, negative = inhibition [3]: -75% (active) | Potency [4]: > 46 µM | Potency [5]: > 46 µM | Potency [6]: 3.16 µM (active) | outcome [7]: inactive | Potency [8]: 7.94 µM (active) | Potency [9]: inactive | Potency [10]: 6.31 µM (active) | outcome [11]: inactive | Potency [12]: 12.6 µM (active) | Potency [13]: inactive | outcome [14]: inactive | outcome [15]: inactive | Potency [16]: inactive | Potency [17]: 1.26 µM (active) | Potency [18]: 0.708 µM (active) | Potency [19]: 0.355 µM (active)
